Data published in PubChem BioAssay AID589 (National Center for Advancing Translational Sciences (NCATS), 2007).
The campaign covered roughly 59,000 compounds. About 6,200 (11%) were called active. Not shown: some 9% with an inconclusive outcome. No stated cut-off is given here; in the data, active means max dye-equivalent concentration above about 10 nM; inconclusive means mostly about 1.1 nM to 9.6 nM; inactive means weaker than that. The sample as a whole holds a higher share of actives than the screen did.

Experiment: qHTS Assay for Spectroscopic Profiling in 4-MU Spectral Region
Details: compound autofluorescence, 340/450 nm, 4-MU equivalents; active compounds read high
Outline: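 Compounds in 100 mM Tris, pH 8.0, sat 15 min at room temperature before fluorescence was read at 340 nm excitation/450 nm emission; a per-plate six-point 4-MU standard curve converted signals to dye-equivalent concentration at each compound concentration.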

Max dye-equivalent concentration, inactive:
CN(C(=O)COc1nnc(-c2cccs2)c(-c2cccs2)n1)c1ccccc1
Nc1nonc1-c1noc(-c2ccc(Br)o2)n1
CCOc1ccc2c(c1)cc(CN(C(=O)CC)C1CCCCC1)c1nnnn12
CCOc1ccccc1Oc1cn[nH]c1-c1ccc(OC)cc1O
COCc1nnc(NC(=O)CS(=O)(=O)Cc2ccccc2)s1
CSc1ccc(S(=O)(=O)NCc2ccc(Cl)cc2)cc1
COc1ccc(/C(O)=C2/C(=O)C(=O)N(CCCN(C)C)C2c2ccccc2)cc1OC (stereo unspecified)
c1ccc2c(NCC3CCCO3)nc(-c3ccncc3)nc2c1 (stereo unspecified)
Cc1cc(C)c2[nH]c(=O)c(C(c3nnnn3Cc3ccc4c(c3)OCO4)N3CCCC3)cc2c1 (stereo unspecified)
CC(=O)c1cccc(S(=O)(=O)N2CCC(n3nnc4cc(F)ccc43)CC2)c1
CCOc1ccccc1-n1c(SCC(=O)NCc2ccco2)nnc1-c1ccncc1
COc1ccc(CN2CC(C(=O)NCCN3CCN(c4ccccc4F)CC3)CC2=O)cc1 (stereo unspecified)
Cc1[nH]c(N)nc(=S)c1CCCNc1ccccc1
Cc1ccnc(N2CCC(C(=O)NC3CCCCCC3)CC2)n1
COc1ccccc1C(=O)n1nc(-c2ccccc2)nc1N
CCn1c(SCC(=O)c2ccc(Cl)s2)nnc1-c1cccs1
CCOC(=O)N1CCN(CC(=O)n2c(C)c(C)c3ccccc32)CC1
CCNS(=O)(=O)c1ccc(NC(=O)Nc2cccc(C(F)(F)F)c2)cc1
O=C(CSc1nnc(-c2ccoc2)o1)N1CCOCC1
O=C(c1cccnc1NCc1ccccc1)N1CCOCC1
CCOc1cccc(-c2nnc3sc(COc4ccc(OC)cc4)nn23)c1
Cc1cc(N2CCN(Cc3ccc4c(c3)OCO4)CC2)n2ncnc2n1
Cc1cc(C)c(C#N)c(SCc2ccc3c(c2)OCO3)n1
Cc1ccccc1-c1nc(N(C)Cc2ccco2)c2ccccc2n1
CS(=O)(=O)c1ccc2nc(NC(=O)CN3CCCCCC3)sc2c1
O=C(COC(=O)CCC(=O)c1cccs1)NCc1ccco1
COC(=O)c1nc(NC(=O)c2ccc(Cl)cc2)n[nH]1
COc1ccc(Br)c2c1C[C@H](C(=O)O)CC2
Cc1ccc(S(=O)(=O)N2CCN(C(=O)CCC(=O)NC3CCCc4ccccc43)CC2)cc1 (stereo unspecified)
O=C(CCN1C(=O)c2ccncc2C1=O)Nc1ccc2c(c1)OCCO2
C=CCn1c(COc2cccc3cccnc23)nnc1SCC(=O)OC
CCCS(=O)(=O)N1CCN(C(=O)c2cccs2)CC1
O=C(NCc1ccccn1)c1c(O)c2c([nH]c1=O)CCCC2
O=C(CN1C(=O)CCS(=O)(=O)c2ccccc21)NCc1ccc(F)cc1
CC(C)CNC(=O)C1CCCN(S(=O)(=O)c2ccc(-n3cnnn3)cc2)C1 (stereo unspecified)
COc1cc(Cl)cc(C2NC(=O)NC(C)=C2C(=O)NCc2ccccc2)c1O (stereo unspecified)
COc1ccc(S(=O)(=O)Nc2ccc3c(c2)OCO3)cc1Cl
COC(=O)c1cc(NC(=O)CN2CCC(C(N)=O)(N3CCCCC3)CC2)cc(C(=O)OC)c1
CCC(C)(C)NC(=O)C(c1cccn1C)N(Cc1ccc(C)cc1)C(=O)Cn1nnc2ccccc21 (stereo unspecified)
Cc1ccc2c(CSc3nncs3)cc(=O)oc2c1
c1ccc2c(c1)OCC(c1nn3cnnc3s1)O2 (stereo unspecified)
COc1ccccc1-n1cnc2cc(C(=O)NCC3CCCO3)ccc21 (stereo unspecified)
CNC(=O)c1ccc2nc(NC(C)=O)sc2c1
Cn1c(=O)n(C)c2cc(C(=O)Nc3ccc4c(c3)OCO4)ccc21
Cc1ccc(C(c2nnnn2C(C)(C)C)N2CCc3ccccc3C2)cc1 (stereo unspecified)
O=C1C(=O)N(CCN2CCOCC2)C(c2ccccn2)/C1=C(/O)c1ccc(Cl)cc1 (stereo unspecified)
CCCCn1c(SCc2ncc(-c3ccccc3)o2)nc2cc(S(N)(=O)=O)ccc21

Max dye-equivalent concentration, active:
O=C(Oc1cccnc1)c1cc2ccccc2oc1=O 82 nM
Cc1nc(-c2ccc(NC(=O)c3cccs3)cc2)cs1 220 nM
Cc1cc(C)c2nc(N3CCCC3)c(C#N)cc2c1 130 nM
Cc1ccc(Cn2c(C)nc3c(c2=O)c2nc4ccccc4nc2n3Cc2ccco2)cc1 760 nM
CC1CCCCN1CC(=O)NCc1ccc2c(c1)OCO2 (stereo unspecified) 51 nM
Cc1cnc(CNc2cc(-c3c(C)noc3C)ncn2)cn1 18 nM
CCN1CCc2c(C#N)c(NCc3ccccc3)nc(NCCO)c2C1 430 nM
CCOc1ccccc1C1C(C(=O)OC)=CN(C)C=C1C(=O)OC 10000 nM
CCNc1ncc2ncc(=O)n(Cc3cccc(OC)c3)c2n1 14 nM
